The values that follow come from PubChem BioAssay AID1704 (The Scripps Research Institute Molecular Screening Center, 2009).

By inhibition is commonly meant how much of the control response was suppressed.

The list shows a part of the results. Calls of active or inactive are those of the source.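 Rule for the calls: active = inhibition above the mean of stimulated solvent-only control wells plus 3 SD (cut at about 22% in these data); inactive = the rest.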

The nature of this assay: blockers of isoproterenol-driven CNG channel signal – cell-based, HEK293-CNG parental, membrane potential fluorescence, Y1 set, counter-screen for NPY-Y1 potentiator/agonist project (AID 1704).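 Note: 0% = isoproterenol-stimulated DMSO wells and 100% = unstimulated DMSO wells.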 The settings on record: isoproterenol cAMP, at 3.6 µM, active compounds read high. For orientation: Counterscreens check selectivity or assay interference.

With `CSC1=NP(=S)(SC)N(C)c2nc3n(c21)CCC3` (configuration not stated), the inhibition is 3.97% (inactive).
As to `Cc1nn(Cc2ccccc2Cl)c(Cl)c1C(=O)OC(C(=O)NC(N)=O)C(C)C` (configuration not stated), the inhibition is 43.1% (active).
